Source: PubChem BioAssay AID1159580 (chemical genetic matrix, 2015)
Where “and” joins values, the source holds several entries; their conditions need not be identical. Equal values may be shown once. The campaign covered roughly 5,500 compounds. About 2,000 (36%) were called active. Roughly 18% stayed inconclusive and do not appear here. No stated cut-off is given here; in the data, active means normalized growth mostly below about 0.91 (no sharp cut-off); inconclusive means no clear call, values can overlap the other calls; inactive means mostly above about 0.92. This is one part of the list.

Assay: chemical genetic growth profiling, strain panel (AID 1159580);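 further: tested at 20 µM; growth read once vehicle control cultures reached saturation at 30 °C; 1 = growth at the plate median or of vehicle wells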
Conditions: S. cerevisiae deletion strains, growth OD

Cc1cccc(CN2CCN(C(c3ccccc3)c3ccc(Cl)cc3)CC2)c1 (stereo not drawn)
normalized growth (locus YAL021C, strain ccr4, stronger effect = lower value): 0.543 (active) | normalized growth (locus YAL026C, strain drs2, stronger effect = lower value): 0.59 (active) | normalized growth (locus YAL030W, strain snc1, stronger effect = lower value): 0.861 (active) | normalized growth (locus YBL061C, strain skt5, stronger effect = lower value): 0.771 (active) | normalized growth (locus YBR009C, strain hhf1, stronger effect = lower value): 0.58 (active) | normalized growth (locus YBR021W, strain FUR4, stronger effect = lower value): 0.645 (active) | normalized growth (locus YBR023C, strain chs3, stronger effect = lower value): 0.701 (active) | normalized growth (locus YBR171W, strain sec66, stronger effect = lower value): 0.879 (active) | normalized growth (locus YBR229C, strain ROT2, stronger effect = lower value): 0.979 (inactive) | normalized growth (locus YBR231C, strain swc5, stronger effect = lower value): 0.636 (active) | normalized growth (locus YBR279W, strain paf1, stronger effect = lower value): 0.777 (active) | normalized growth (locus YCL011C, strain gbp2, stronger effect = lower value): 0.633 (active) | normalized growth (locus YCL016C, strain dcc1, stronger effect = lower value): 0.723 (active) | normalized growth (locus YCL029C, strain bik1, stronger effect = lower value): 0.961 (inactive) | normalized growth (locus YCL061C, strain MRC1, stronger effect = lower value): 0.902 (active) | normalized growth (locus YCL069W, strain vba3, stronger effect = lower value): 0.848 (active) | normalized growth (locus YCR088W, strain abp1, stronger effect = lower value): 0.951 (inactive) | normalized growth (locus YDL005C, strain med2, stronger effect = lower value): 0.999 (inactive) | normalized growth (locus YDL035C, strain GPR1, stronger effect = lower value): 0.815 (active) | normalized growth (locus YDL040C, strain nat1, stronger effect = lower value): 0.922 (active) | normalized growth (locus YDL074C, strain BRE1, stronger effect = lower value): 0.498 (active) | normalized growth (locus YDL101C, strain DUN1, stronger effect = lower value): 0.887 (active) | normalized growth (locus YDL134C, strain PPH21, stronger effect = lower value): 0.806 (active) | normalized growth (locus YDL185W, strain tfp1, stronger effect = lower value): 0.99 (inactive) | normalized growth (locus YDL192W, strain arf1, stronger effect = lower value): 0.772 (active) | normalized growth (locus YDR001C, strain nth1, stronger effect = lower value): 0.978 (inactive) | normalized growth (locus YDR069C, strain doa4, stronger effect = lower value): 0.787 (active) | normalized growth (locus YDR101C, strain arx1, stronger effect = lower value): 0.935 (inactive) | normalized growth (locus YDR137W, strain rgp1, stronger effect = lower value): 1.05 (inactive) | normalized growth (locus YDR159W, strain sac3, stronger effect = lower value): 0.925 (inactive) | normalized growth (locus YDR162C, strain NBP2, stronger effect = lower value): 0.737 (active) | normalized growth (locus YDR195W, strain ref2): 1.52 [resistant] (active) | normalized growth (locus YDR297W, strain sur2, stronger effect = lower value): 0.885 (active) | normalized growth (locus YDR318W, strain mcm21, stronger effect = lower value): 0.828 (active) | normalized growth (locus YDR334W, strain swr1, stronger effect = lower value): 0.903 (inactive) | normalized growth (locus YDR335W, strain msn5, stronger effect = lower value): 0.976 (inactive) | normalized growth (locus YDR388W, stronger effect = lower value): 0.648 (active) | normalized growth (locus YDR392W, strain spt3, stronger effect = lower value): 0.875 (inactive) | normalized growth (locus YDR502C, strain sam2, stronger effect = lower value): 0.85 (active) | normalized growth (locus YEL003W, strain gim4, stronger effect = lower value): 0.793 (active) | normalized growth (locus YEL037C, strain rad23, stronger effect = lower value): 0.856 (active) | normalized growth (locus YEL061C, strain CIN8 (second series), stronger effect = lower value): 0.978 (inactive) | normalized growth (locus YEL061C, strain CIN8, stronger effect = lower value): 0.968 (inactive) | normalized growth (locus YER015W, strain faa2, stronger effect = lower value): 0.561 (active) | normalized growth (locus YER016W, strain bim1, stronger effect = lower value): 0.906 (active) | normalized growth (locus YER110C, stronger effect = lower value): 0.99 (inactive) | normalized growth (locus YER111C, strain swi4, stronger effect = lower value): 0.96 (inactive) | normalized growth (locus YER155C, strain BEM2 (second series), stronger effect = lower value): 0.759 (active) | normalized growth (locus YER155C, strain BEM2, stronger effect = lower value): 0.862 (active) | normalized growth (locus YER167W, strain BCK2, stronger effect = lower value): 0.971 (inactive) | normalized growth (locus YFR010W, strain ubp6, stronger effect = lower value): 0.699 (active) | normalized growth (locus YGL078C, strain dbp3, stronger effect = lower value): 0.987 (inactive) | normalized growth (locus YGL086W, strain mad1, stronger effect = lower value): 0.832 (active) | normalized growth (locus YGL167C, strain pmr1, stronger effect = lower value): 0.983 (inactive) | normalized growth (locus YGL173C, strain kem1, stronger effect = lower value): 0.94 (inactive) | normalized growth (locus YGL227W, strain vid30, stronger effect = lower value): 0.963 (inactive) | normalized growth (locus YGL240W, strain doc1, stronger effect = lower value): 0.951 (inactive) | normalized growth (locus YGL248W, strain PDE1, stronger effect = lower value): 0.769 (active) | normalized growth (locus YGL253W, strain hxk2, stronger effect = lower value): 0.77 (active) | normalized growth (locus YGR135W, strain pre9, stronger effect = lower value): 0.758 (active) | normalized growth (locus YGR252W, strain gcn5, stronger effect = lower value): 0.471 (active) | normalized growth (locus YHR013C, strain ard1, stronger effect = lower value): 0.54 (active) | normalized growth (locus YHR027C, strain rpn1, stronger effect = lower value): 0.68 (active) | normalized growth (locus YHR030C, strain SLT2, stronger effect = lower value): 0.393 (active) and 0.952 (inactive) | normalized growth (locus YHR079C, strain IRE1 (second series), stronger effect = lower value): 0.942 (inactive) | normalized growth (locus YHR079C, strain IRE1, stronger effect = lower value): 0.934 (inactive) | normalized growth (locus YHR094C, strain hxt1, stronger effect = lower value): 0.986 (inactive) | normalized growth (locus YHR129C, strain ARP1, stronger effect = lower value): 0.842 (active) | normalized growth (locus YHR142W, strain chs7, stronger effect = lower value): 0.734 (active) | normalized growth (locus YHR200W, strain rpn10, stronger effect = lower value): 0.904 (active) | normalized growth (locus YIL066C, strain RNR3, stronger effect = lower value): 0.821 (active) | normalized growth (locus YIL073C, strain SPO22, stronger effect = lower value): 0.951 (inactive) | normalized growth (locus YIL125W, strain kgd1, stronger effect = lower value): 0.993 (inactive) | normalized growth (locus YIR030C, strain dcg1, stronger effect = lower value): 0.979 (inactive) | normalized growth (locus YJL092W, strain hpr5, stronger effect = lower value): 0.817 (active) | normalized growth (locus YJL095W, strain BCK1 (second series), stronger effect = lower value): 0.332 (active) | normalized growth (locus YJL095W, strain BCK1, stronger effect = lower value): 0.203 (active) and 0.96 (inactive) | normalized growth (locus YJL115W, strain asf1, stronger effect = lower value): 0.927 (inactive) | normalized growth (locus YJL129C, strain trk1, stronger effect = lower value): 0.61 (active) | normalized growth (locus YJL134W, strain LCB3, stronger effect = lower value): 0.989 (inactive) | normalized growth (locus YJL154C, strain vps35, stronger effect = lower value): 0.995 (inactive) | normalized growth (locus YJL164C, strain tpk1, stronger effect = lower value): 0.622 (active) | normalized growth (locus YJL166W, strain qcr8, stronger effect = lower value): 0.735 (active) | normalized growth (locus YJL168C, strain set2, stronger effect = lower value): 0.987 (inactive) | normalized growth (locus YJL187C, strain SWE1 (second series), stronger effect = lower value): 0.731 (active) | normalized growth (locus YJL187C, strain SWE1, stronger effect = lower value): 0.878 (active) | normalized growth (locus YJR043C, strain POL32, stronger effect = lower value): 0.903 (inactive) | normalized growth (locus YJR066W, strain TOR1, stronger effect = lower value): 0.926 (inactive)
